Bioassay records (PubChem)
Cycloheximide cs: Cycloheximide Counterscreen for Small Molecule Inhibitors of Shiga Toxin; cell reporter, cycloheximide protein synthesis inhibition counterscreen; max response, %; 12% of 300,000 active; AID 2314, 2010; in the data active means max response mostly above about 13%, no sharp cut-off; inactive means mostly below about 14%; further: read at 38.3 µM for the half of the compounds with a filed dose; 0% is about no effect
LmPK inh: qHTS Assay for Inhibitors of Leishmania Mexicana Pyruvate Kinase (LmPK); 0.37% of 290,000 active; Potency, µM (titrated, usually from 57.5 µM), inactives show at the top dose activity change, negative = inhibition, most hits filed as inhibitors; purified LmPK, Kinase-Glo ATP luminescence, 1 h; AID 1721, 2009; Q27686; further: potency means the concentration at half of the fitted maximal effect; on the % scale 0 is the no-effect control and ±100 the full control effect
Target sequence (Q27686 whole entry, looked up): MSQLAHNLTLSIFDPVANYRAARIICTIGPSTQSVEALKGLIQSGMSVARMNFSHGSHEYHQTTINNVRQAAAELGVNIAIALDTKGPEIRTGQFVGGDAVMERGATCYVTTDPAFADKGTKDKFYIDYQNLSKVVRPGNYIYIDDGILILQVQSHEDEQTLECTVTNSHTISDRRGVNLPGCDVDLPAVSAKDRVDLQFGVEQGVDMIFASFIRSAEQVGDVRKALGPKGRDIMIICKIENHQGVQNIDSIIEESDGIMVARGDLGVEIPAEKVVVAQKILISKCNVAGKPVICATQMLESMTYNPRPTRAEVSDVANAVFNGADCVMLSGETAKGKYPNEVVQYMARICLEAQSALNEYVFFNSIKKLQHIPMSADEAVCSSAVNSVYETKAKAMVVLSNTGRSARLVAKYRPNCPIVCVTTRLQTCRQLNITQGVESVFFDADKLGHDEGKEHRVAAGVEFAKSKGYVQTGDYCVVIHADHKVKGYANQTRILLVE
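Screened at intermediate enzyme activity to detect both inhibitors and activators: LmPK at 0.1 nM, with a 0.5 nM enzyme column as activation reference. PEP 0.5 mM, ADP 0.1 mM; ATP detected by luminescence after 1 h.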
Giardia FBPA inh: qHTS Assay for Inhibitors of Fructose-1,6-bisphosphate Aldolase from Giardia Lamblia; A8B2U2; purified Giardia FBPA; Potency, µM (highest dose often 59.6 µM), for inactives: top-dose activity, negative = inhibition, hits mostly inhibitors; 0.71% of 290,000 active; AID 2451, 2010; further: potency means the concentration at half of the fitted maximal effect; on the % scale 0 is the no-effect control and ±100 the full control effect; nearly all actives have a fitted effect of over 55% in size
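Giardia FBPA (40 nM reagent) was preincubated 10 min at RT with compound (up to 57.5 uM final), then substrate plus GAPDH/TPI/NAD/arsenate coupling system with diaphorase/resazurin was added; resorufin fluorescence (525/598 nm) was read after 20 min.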
NS1 function inh: qHTS Assay for Inhibitors of Influenza NS1 Protein Function; 0.4% of 270,000 active; AID 2326, 2010; Potency, µM (top dose mostly 46.1 µM), without a hit: at the top dose activity, positive = more growth; calls by dose curve; further: potency means the concentration at half of the fitted maximal effect; actives are rising curves; nearly all actives have a fitted effect of over 50% in size
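A cell-based growth assay was used: compounds that relieve NS1-induced slow growth of budding yeast raise OD600. Assay medium was yeast nitrogen base with ammonium sulphate and -URA supplement, pH 6.0, with 2% galactose.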
Shiga toxin inh: A qHTS for Small Molecule Inhibitors of Shiga Toxin; Vero cells, Shiga toxin protein synthesis inhibition reporter; inhibition, % at 38.7 µM; 9.2% of 290,000 active; AID 2315, 2010; in the data active means inhibition mostly above about 28%, no sharp cut-off; inactive means mostly below about 43%; further: 0% is about no effect
Active calls of the source: *; ? = inconclusive; . = not tested or not shown; + = active, no number; [ ] = dose if it differs, or a comment. Compounds with a hit are over-represented: about 14% of the library has one in this group of screens. Unless noted, the call rests on the fitted dose curve; in most records, active means well fitted curve in the direction sought with a large enough effect; inconclusive means small, poorly fitted or top-dose-only effect, or another doubt; inactive means no such curve, though single readings can be large; an effect the other way counts as inactive or inconclusive.

SMILES	Cycloheximide cs	LmPK inh	Giardia FBPA inh	NS1 function inh	Shiga toxin inh
CCCCC(=O)/C=C/n1c(=S)oc2ccccc21	35*	-10%	1%	-31%	44*
COc1ccc(-c2nc3ccccc3s2)cc1	16*	13µM*	-5%	-8%	18
COc1ccc(NC(=O)c2cc(C)on2)cc1	56*	1%	0%	.	89*
COc1cccc(/C=N/n2c(-c3ccco3)nc3ccccc3c2=O)c1	54*	2%	1%	-19%	145*
CCCCNC(=O)c1cc(-c2ccc3c(c2)OCO3)on1	38*	-4%	-5%	-1%	57*
N#CCC(=O)Nc1nc(-c2ccc3c(c2)OCCO3)cs1	32*	-5%	1%	17%	56*
Clc1ccc2nc(C3CCN(Cc4ccccc4)CC3)[nH]c2c1	-3	0%	3%	-11%	-8
O=C(N/N=C/c1cn(-c2cccs2)nc1-c1ccccc1)c1ccccc1O	49*	-4%	-6%	23%	94*
O=C(Nc1cccc(NC(=S)NC(=O)c2cccs2)c1)c1ccccc1	-2	1%	-30%	21%	17
NCCCC(N)CC(=O)NCC1NC(=O)C(CO)NC(=O)C(N)CNC(=O)C(C2CCN=C(N)N2)NC(=O)/C(=C\NC(N)=O)NC1=O (stereo not drawn)	.	.	0%	.	.
CC(=O)Nc1ccccc1OCCOc1ccc(Br)cc1	5	0%	-1%	.	17
COc1cccc(C2=NOC(C(=O)Nc3ccc4c(c3)OCO4)C2)c1OC (stereo not drawn)	14	-6%	-8%	0%	17
COc1ccc(N2C(=O)c3ccccc3C(C)(C)C2=O)cc1	4	-3%	10%	-133%	-11
COc1ccc(C(=O)Nc2cc3c(cc2Cl)OCCCO3)cc1	45*	-6%	1%	-17%	94*
Cc1cc(C(=O)COC(=O)C2CCN(C(=O)c3ccc(Cl)cc3)CC2)c(C)n1CC1CCCO1 (stereo not drawn)	66*	5%	3%	.	100*
c1cncc(-c2nnc(SCc3nc4ccccc4[nH]3)o2)c1	12	-8%	?	1%	22
COC(=O)C1CCN(C(=O)CCCOc2ccccc2)CC1	20*	-13%	2%	?	42*
COc1ccc(NC(=O)Cc2nnc(SCC(=O)Nc3ccc(F)cc3)n2C)cc1	-3	-6%	5%	0%	2
COc1ccc(CCNC(=O)C2CC(c3ccccc3[N+](=O)[O-])=NO2)cc1 (stereo not drawn)	49*	-5%	-2%	-10%	52
Cc1cc(C)n2c(SCC(=O)Nc3ccccc3)nnc2n1	-3	2%	-2%	5%	-16
O=C(OCC(=O)N1CCc2ccccc2C1)c1cccs1	47*	-9%	1%	-6%	77*
COC(=O)c1c(-c2cccnc2)csc1NC(=O)c1cc(C)on1	63*	-10%	-23%	-12%	83*
O=C(CNc1cccc(Cl)c1)c1ccc(Br)cc1	12	0%	5%	-34%	8
Cc1ccccc1CN1C(=O)C(C)S/C1=N/N=C/c1ccco1 (stereo not drawn)	0	5%	-15%	0%	47
COc1cc([N+](=O)[O-])ccc1NC(=O)NNC(=O)c1sccc1C	26*	10%	12%	8%	35*
SMILES	Cycloheximide cs	LmPK inh	Giardia FBPA inh	NS1 function inh	Shiga toxin inh
Cc1ccccc1NC(=O)c1sc2nc3c(c(-c4ccco4)c2c1N)CCCC3	-1	1%	1%	2%	9
Cc1cc(O)c(C(=O)Cc2csc(C)n2)c(O)c1	39*	1%	-2%	-9%	83*
c1ccc2[nH]c(CSc3nc4ccccc4o3)nc2c1	42*	-1%	-6%	-19%	137*
CCOc1ccc(N(C)C(=O)CCc2nnc3ccc(N4CCC5(CC4)OCCO5)nn23)cc1	7	6%	-6%	-4%	-6
Cc1cc(C(=O)NCc2ccccc2Br)no1	16*	0%	-2%	-13%	36
Cc1[nH]n(-c2ccccc2)c(=O)c1N=Nc1ccc2c(c1)OCO2	32*	8%	-20%	.	115*
O=C(Nc1ccccn1)C12CC3CC(CC(C3)C1)C2	6	1%	0%	-15%	11
COc1ccccc1N(C(=O)CNC(=O)c1ccco1)C(C(=O)NC1CCCCC1)c1ccncc1 (stereo not drawn)	-2	4%	3%	-9%	-13
COc1ccccc1OCc1ccc(C(=O)c2ccccc2)cc1	23*	3%	3%	-13%	.
Cc1ccccc1CC(=O)Nc1cc(C(C)(C)C)on1	9.7*	4%	7%	-4%	12
Cc1ccccc1C(=O)NC(=S)NCC(=O)c1ccccc1	-3	1%	0%	5%	-15
Nc1ccc(CN2CCCCCC2)cc1	6	10%	?	5%	-1
O=c1cc(Cl)[nH]c(=O)n1CCNc1ncc(C(F)(F)F)cc1Cl	36*	1%	4%	-47%	94*
O=C(Nc1ccc(CN2CCS(=O)(=O)CC2)cc1)c1ccc(Cl)cc1	16*	-1%	-2%	6%	38
Cc1ccc(N)cc1NC(=O)CN1CCOCC1	-2	-1%	-6%	?	-3
COc1ccccc1C(=O)Nc1nc2cc3c(cc2s1)OCCO3	34*	-27%	0%	8%	61*
COC(=O)NC(c1ccccc1)C1(C(=O)OC)C(=O)Cc2ccccc21 (stereo not drawn)	.	.	-9%	.	.
COC(=O)c1ccccc1N(C)S(=O)(=O)c1cc2c(cc1C)OCC(=O)N2	-2	0%	-16%	.	-1
CCc1nc(NC(C)(C)C)c2cnn(-c3ccccc3)c2n1	41*	11%	-10%	-2%	99*
CCCNS(=O)(=O)c1cccc(C(=O)OCc2cc(=O)oc3cc(OC)ccc23)c1	19*	1%	0%	10%	61
O=C(CSc1ccccc1)Nc1ccc2sccc2c1	45*	4%	1%	-1%	45*
CCOc1ccc(C(=O)N2CCN(S(=O)(=O)c3cccs3)CC2)c(OCC)c1	13	-12%	.	11%	-22
CC(C)N(C(C)C)S(=O)(=O)c1ccc(NC(=O)c2cnccn2)cc1	2	8%	-5%	-1%	.
CC(=O)c1ccc(NC(=O)c2ccc(C)c(Br)c2)cc1	60*	3%	16%	0%	73*
O=C(Nc1ccccc1)Nc1cccc2nsnc12	34*	?	?	-37%	86
Cc1ccc(SC[C@H](CC(C)C)N2CCN(C)CCC2=O)cc1	38*	0%	0%	-5%	84*
CC1=CN2C(=N)/C(=C\c3cn(CCCOc4ccccc4)c4ccccc34)C(=O)N=C2S1	12*	2%	8%	9%	10
COc1ccc(CNS(=O)(=O)c2ccc3c(c2)N(C(C)=O)CC(C)S3)cc1 (stereo not drawn)	0	-7%	.	6%	-5
